Calls of active or inactive are those of the source.

Assay [1] deals with Plasmodium falciparum Sir2 (PF13_0152, Sir2A). Nature of the assay: Plasmodium falciparum Sir2A binding compounds – biochemical, small-molecule microarray, 635 nm fluorescence, primary screen (AID 1098).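 Also: score merges spot fluorescence intensity with its signal-to-noise ratio.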 The note with it: fluorescence 635 nm, higher = more signal.
Assay [2] can be described thus: probe aDKK1 binding to arrayed compounds – biochemical, biotinylated probe, 635/667 nm fluorescence, primary screen (AID 1099).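 Also: score merges 667nm spot fluorescence with signal to noise across triplicate slides.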 The note with it: small-molecule microarray, higher = more signal.
Assay [3] is described as follows: probe aCHRDL2 binding to arrayed compounds – biochemical, biotinylated probe, 635/667 nm fluorescence, primary screen (AID 1100). Conditions: small-molecule microarray, higher = more signal.
The nature of assay [4]: change in splice reporter luminescence, either direction, cell-based, HEK293, spliceosome inhibition project, primary screen (AID 1101).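 Also: HEK293 cells carrying a splicing-competent luciferase reporter gene; test concentration not given here.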 Conditions: HEK293 splicing luciferase reporter, 24 h, higher = more signal, called active from +8 up or from −8 down. Background: Reporter assays use an easily measured gene product as a stand-in for the process of interest.
The target of assay [5] is Fibroblast growth factor 10 (Homo sapiens) (UniProt O15520). The experiment in a line: compounds binding fibroblast growth factor 10 – biochemical, small-molecule microarray, 635 nm fluorescence, primary screen (AID 1102). Conditions: FGF10 binding, fluorescence 635 nm, higher = more signal.
Assay [6] has as its system glycogen synthase kinase-3 (GSK3A per assay name; protocol says GSK3B). Nature of the assay: compounds binding glycogen synthase kinase-3 – biochemical, small-molecule microarray, 635 nm fluorescence, GSK3A, primary screen (AID 1103). Also: the record names both GSK3A and GSK3B. The note with it: fluorescence 635 nm, higher = more signal.
Assay [7] addresses Epidermal growth factor receptor (Homo sapiens) (UniProt P00533). The experiment in a line: compounds binding epidermal growth factor receptor – biochemical, small-molecule microarray, 635 nm fluorescence, primary screen (AID 1104).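 Also: score merges 667 nm emission intensity with spot signal to noise over triplicate slides.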 The note with it: EGFR binding, higher = more signal.
Assay [8] concerns the target Follistatin-related protein 3 (Homo sapiens) (UniProt O95633). The experiment in a line: compounds binding follistatin-related protein 3 – biochemical, small-molecule microarray, 635 nm fluorescence, primary screen (AID 1105).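 Also: score merges emission near 667 nm and signal to noise per printed spot across three slides.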 The note with it: FSTL3 binding, higher = more signal.
In assay [9] the target is Dickkopf-related protein 1 (Homo sapiens) (UniProt O94907). Nature of the assay: small molecules binding DKK1 protein – biochemical, small-molecule microarray, 635 nm fluorescence scan, primary screen (AID 1106).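 Also: score merges emission near 667 nm with signal to noise over three replicate slides.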 The note with it: higher = more signal.
Assay [10] has as its system Inhibin beta A chain (activin A). The experiment in a line: small molecules binding activin A – biochemical, small-molecule microarray, 635 nm fluorescence scan, primary screen (AID 1107).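 Also: mouse activin A protein probed at 4.33 µg/mL on printed slides; score merges bound-protein fluorescence near 667 nm with spot signal-to-noise.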 Conditions: INHBA, higher = more signal.
Assay [11] relates to Human papillomavirus type 1a protein E7 (residues 44-93). Nature of the assay: small molecules binding HPV E7 44-93 – biochemical, small-molecule microarray, residues 44-93, 635 nm fluorescence, primary screen (AID 1108).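 Also: E7 fragment applied at 1 µg/mL in TBST for 1 h at 4 C; score combines spot fluorescence with its signal to noise ratio.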 The note with it: fluorescence 635 nm, higher = more signal.
The nature of assay [12]: hepatitis C replication reporter changes, two-sided – Huh7 cells, luciferase reporter, HCV replication inhibitor project, primary screen (AID 1109).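 Also: huh7 hepatoma cells harbouring a luciferase neomycin HCV replicon reporter; luciferase luminescence as measure of HCV replicon replication; test concentration not given here.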 The note with it: Huh7 HCV replicon luciferase reporter, 48 h; higher = more signal.
Assay [13] addresses Left-right determination factor 2 (Homo sapiens) (UniProt O00292). Nature of the assay: small molecules binding LEFTY2 protein – biochemical, small-molecule microarray, 635 nm fluorescence scan, primary screen (AID 1110). Conditions: higher = more signal.
Assay [14] concerns the target Calmodulin-1 (Homo sapiens) (UniProt P0DP23). The experiment in a line: small molecules binding calmodulin-1 with EGTA – biochemical, small-molecule microarray, Cy5-labelled CALM1, profiling panel (AID 1111).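 Also: labelled calmodulin applied in Tris saline Tween buffer holding calcium plus EGTA and DTT.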 The note with it: Cy5-CALM1 binding fluorescence, higher = more signal.
Assay [15] shares this target. The experiment in a line: small molecules binding Ca-loaded calmodulin-1 – biochemical, small-molecule microarray, Cy5-labelled CALM1, plus calcium, artefact control for SMM control-protein annotation, profiling panel (AID 1112).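 Also: score merges spot fluorescence with signal to noise from triplicate slides.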 The note with it: Cy5-CALM1 binding fluorescence, higher = more signal.
Assay [16] can be described thus: probe aWnt5a binding to arrayed compounds – biochemical, biotinylated probe, 635/667 nm fluorescence, primary screen (AID 1113).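 Also: score merges 667 nm fluorescence intensity with signal-to-noise per printed feature.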 The note with it: small-molecule microarray, higher = more signal.
Assay [17] can be described thus: probe aShh binding to arrayed compounds – biochemical, biotinylated probe, 635/667 nm fluorescence, primary screen (AID 1114).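 Also: probe is biotin-labelled aShh protein from a stem cell growth factor screen; measures binding of labelled protein to compounds printed on the slide; score merges feature fluorescence at 667 nm with signal-to-noise.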 The note with it: small-molecule microarray, higher = more signal.
Assay [18] is described as follows: probe aNog binding to arrayed compounds – biochemical, biotinylated probe, 635/667 nm fluorescence, primary screen (AID 1115).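 Also: probe is biotinylated aNog protein used at 0.15 µg/mL for 1 h at 4 C; z-score combines 667 nm fluorescence of each spot with its signal to noise.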 Conditions: small-molecule microarray, higher = more signal.
Assay [19] deals with Torsin-1A-interacting protein 1 (Homo sapiens) (UniProt Q5JTV8). The experiment in a line: compound microarray binding of lysate hLAP1 – cell lysate, small-molecule microarray, COS7 lysate, 635/667 nm fluorescence, primary screen (AID 1116). The note with it: 635 nm fluorescence, higher = more signal.
Assay [20] addresses Alpha-bungarotoxin (Bungarus multicinctus) (UniProt P60615). Nature of the assay: compounds binding labelled alpha-BTX control protein – biochemical, small-molecule microarray, Alexa647 label, 635/667 nm fluorescence, artefact control for SMM control protein annotation, profiling panel (AID 1117). The note with it: alpha-BTX-A647 binding fluorescence, higher = more signal.

Sequence of Torsin-1A-interacting protein 1 (Homo sapiens) (Q5JTV8 whole entry, looked up): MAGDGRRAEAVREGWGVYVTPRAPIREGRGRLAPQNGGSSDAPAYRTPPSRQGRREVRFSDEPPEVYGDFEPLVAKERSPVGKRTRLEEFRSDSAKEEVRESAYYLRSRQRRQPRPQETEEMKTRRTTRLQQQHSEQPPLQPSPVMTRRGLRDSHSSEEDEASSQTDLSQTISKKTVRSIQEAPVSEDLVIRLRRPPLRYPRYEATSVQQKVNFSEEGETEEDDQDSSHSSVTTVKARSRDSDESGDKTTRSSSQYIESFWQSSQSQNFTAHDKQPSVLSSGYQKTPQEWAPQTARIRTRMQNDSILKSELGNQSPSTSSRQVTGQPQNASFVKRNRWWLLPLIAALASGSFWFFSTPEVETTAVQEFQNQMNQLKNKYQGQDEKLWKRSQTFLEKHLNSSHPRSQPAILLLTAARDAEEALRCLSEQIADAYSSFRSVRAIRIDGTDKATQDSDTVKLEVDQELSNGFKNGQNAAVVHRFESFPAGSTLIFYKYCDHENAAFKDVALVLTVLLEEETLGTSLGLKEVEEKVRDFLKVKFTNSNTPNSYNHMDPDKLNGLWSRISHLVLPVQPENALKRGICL
Sequence of Left-right determination factor 2 (Homo sapiens) (O00292 whole entry, looked up): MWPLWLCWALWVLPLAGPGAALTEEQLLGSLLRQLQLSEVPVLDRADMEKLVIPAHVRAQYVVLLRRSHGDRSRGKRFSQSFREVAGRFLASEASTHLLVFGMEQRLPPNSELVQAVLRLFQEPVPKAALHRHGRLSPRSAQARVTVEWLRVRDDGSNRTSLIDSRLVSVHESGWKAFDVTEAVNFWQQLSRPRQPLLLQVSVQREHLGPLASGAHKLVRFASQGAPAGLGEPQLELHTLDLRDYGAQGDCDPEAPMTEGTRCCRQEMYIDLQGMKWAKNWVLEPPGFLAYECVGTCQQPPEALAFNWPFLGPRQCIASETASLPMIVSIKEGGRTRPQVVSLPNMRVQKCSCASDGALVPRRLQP
Sequence of Epidermal growth factor receptor (Homo sapiens) (P00533 whole entry, looked up): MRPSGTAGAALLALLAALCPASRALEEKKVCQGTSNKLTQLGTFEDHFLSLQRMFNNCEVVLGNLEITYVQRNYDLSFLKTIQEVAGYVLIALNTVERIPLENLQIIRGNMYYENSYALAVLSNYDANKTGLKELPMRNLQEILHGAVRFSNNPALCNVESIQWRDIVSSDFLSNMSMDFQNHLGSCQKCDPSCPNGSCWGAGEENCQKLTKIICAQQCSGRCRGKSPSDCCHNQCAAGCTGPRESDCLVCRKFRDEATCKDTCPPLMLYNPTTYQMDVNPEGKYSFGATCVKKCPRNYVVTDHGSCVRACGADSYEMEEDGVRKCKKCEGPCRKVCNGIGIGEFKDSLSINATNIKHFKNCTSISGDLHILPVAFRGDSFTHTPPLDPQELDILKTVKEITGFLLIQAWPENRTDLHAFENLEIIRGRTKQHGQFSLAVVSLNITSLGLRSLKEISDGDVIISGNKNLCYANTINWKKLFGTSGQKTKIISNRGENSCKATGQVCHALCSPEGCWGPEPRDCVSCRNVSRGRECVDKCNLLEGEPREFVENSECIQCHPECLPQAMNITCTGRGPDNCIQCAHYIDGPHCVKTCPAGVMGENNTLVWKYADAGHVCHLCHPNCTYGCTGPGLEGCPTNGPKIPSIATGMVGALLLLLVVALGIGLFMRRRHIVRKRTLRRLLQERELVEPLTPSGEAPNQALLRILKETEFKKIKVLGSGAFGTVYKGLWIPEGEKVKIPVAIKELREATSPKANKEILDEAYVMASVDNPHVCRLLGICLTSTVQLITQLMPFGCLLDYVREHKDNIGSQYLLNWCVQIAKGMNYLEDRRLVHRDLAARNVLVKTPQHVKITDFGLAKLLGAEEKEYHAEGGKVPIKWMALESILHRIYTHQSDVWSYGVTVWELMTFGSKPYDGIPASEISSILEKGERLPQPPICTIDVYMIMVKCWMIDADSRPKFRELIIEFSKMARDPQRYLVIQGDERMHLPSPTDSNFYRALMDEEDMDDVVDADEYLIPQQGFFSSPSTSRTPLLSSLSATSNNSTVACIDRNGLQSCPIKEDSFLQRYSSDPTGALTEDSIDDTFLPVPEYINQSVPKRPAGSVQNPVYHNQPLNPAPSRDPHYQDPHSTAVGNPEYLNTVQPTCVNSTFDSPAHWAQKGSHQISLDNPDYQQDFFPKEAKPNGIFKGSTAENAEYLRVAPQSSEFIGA
Sequence of Follistatin-related protein 3 (Homo sapiens) (O95633 whole entry, looked up): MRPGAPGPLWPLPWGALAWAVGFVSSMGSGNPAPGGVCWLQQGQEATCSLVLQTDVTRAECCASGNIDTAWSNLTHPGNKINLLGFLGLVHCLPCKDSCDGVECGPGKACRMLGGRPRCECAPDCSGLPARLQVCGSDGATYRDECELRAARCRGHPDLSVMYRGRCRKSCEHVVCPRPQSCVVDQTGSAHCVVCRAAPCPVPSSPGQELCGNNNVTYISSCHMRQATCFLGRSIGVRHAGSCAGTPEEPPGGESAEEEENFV
Sequence of Fibroblast growth factor 10 (Homo sapiens) (O15520 whole entry, looked up): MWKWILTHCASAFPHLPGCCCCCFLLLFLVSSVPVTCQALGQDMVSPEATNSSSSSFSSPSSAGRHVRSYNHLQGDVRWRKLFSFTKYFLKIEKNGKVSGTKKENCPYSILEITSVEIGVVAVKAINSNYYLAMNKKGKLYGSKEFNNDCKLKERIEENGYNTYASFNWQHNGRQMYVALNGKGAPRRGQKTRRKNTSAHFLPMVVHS
Sequence of Dickkopf-related protein 1 (Homo sapiens) (O94907 whole entry, looked up): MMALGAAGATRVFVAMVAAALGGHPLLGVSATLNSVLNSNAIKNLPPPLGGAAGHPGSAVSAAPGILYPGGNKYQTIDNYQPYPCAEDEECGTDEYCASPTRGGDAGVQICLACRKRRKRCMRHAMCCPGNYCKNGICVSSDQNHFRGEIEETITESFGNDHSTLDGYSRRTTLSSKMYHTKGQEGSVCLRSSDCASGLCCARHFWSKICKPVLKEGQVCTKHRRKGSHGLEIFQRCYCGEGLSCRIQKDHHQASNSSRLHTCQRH
Sequence of Alpha-bungarotoxin (Bungarus multicinctus) (P60615 whole entry, looked up): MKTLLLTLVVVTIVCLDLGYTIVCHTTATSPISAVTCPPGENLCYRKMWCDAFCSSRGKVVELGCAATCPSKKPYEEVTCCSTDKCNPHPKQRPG

As for `O=C1C[C@@](C(=O)NCCN2CCOCC2)(c2ccc([N+](=O)[O-])cc2)[C@@H](c2ccc(CO)cc2)N1C1CCCCC1`, the composite z-score in [1] was found to be 1.2; in assay [2], 0.653; in [3] it was 1.02; in assay [5], 0.798; in [6] it was 1.02; in [7], 0.789. Also, the composite z-score in assay [8] was 0.662; in assay [9] it was -0.0544; in assay [10], 0.64; in [11], 1.39; in assay [13], 1.06; in [14] it was 0.502. For the same compound, the composite z-score in assay [15] is -0.142; in assay [16], 0.0621; in [17], 0.171; in assay [18], 0.924; in assay [19], 1.6; in assay [20], 0.571. Besides, the z-score in [4] was 0.281 (inactive); in assay [12] it was -0.867.

For the compound `COCCOC(=O)N1C(=O)[C@@]2(c3cc(C#CCC(C(=O)OC)C(=O)OC)ccc31)[C@H](C(=O)N1CCN(c3ncccn3)CC1)[C@H]1C(=O)O[C@H](c3ccccc3)[C@H](c3ccccc3)N1[C@@H]2c1ccc(O)cc1`, the composite z-score in assay [1] was determined as 1.25; in assay [2] it was 0.2; in assay [3] it was 0.733; in assay [5], 0.589; in assay [6] it was 0.845; in assay [7] it was 0.279. Moreover, the composite z-score in assay [8] came out at 0.698; in [9], 0.0392; in [10], 0.283; in assay [11], 0.435; in [13] it was 0.394; in [14], 1.22. Moreover, the composite z-score in [15] turned out to be 0.601; in [16], 0.0077; in assay [17], 0.272; in [18] it was 0.0574; in [19], 0.518; in [20], 1.71. For the same compound, the z-score in assay [4] is -1.15 (inactive); in assay [12], -0.513.

In the case of `N#Cc1ccc(NN2C(C(O)CCc3ccccc3)C=CC3C(=O)N(c4ccccc4)C(=O)C32)cc1` (stereo not given), the composite z-score in assay [1] was 0.712; in [2] it was 1.18; in assay [3], 1.11; in [5], 0.25; in [6], 0.767; in assay [7], -0.164. For the same compound, the composite z-score in [8] is 0.228; in assay [9], 0.0048; in [10] it was 1.02; in assay [11], -0.317; in assay [13] it was -0.111; in [14], 1.59. In addition, the composite z-score in assay [15] is 0.0484; in assay [16] it was 0.0785; in assay [17] it was 0.108; in assay [18], -0.428; in assay [19] it was 2.95; in assay [20], 0.969. Also, the z-score in [4] is -0.474 (inactive); in [12], -0.123.

For the compound `C[C@H]1NC(=O)[C@@H](C)NC(=O)[C@@]23C(=O)N[C@@H](Cc4ccccc4)C2[C@H](C)[C@@]2(C)O[C@H]2C3/C=C/C/C=C\CNC1=O` (stereo not given in full), the composite z-score in [1] is 1.66; in assay [2] it was -0.581; in [3], -0.781; in assay [5] it was 0.14; in [6], 0.0002; in assay [7] it was 0.0021. The composite z-score in assay [8] was 0.171; in assay [9], 0.422; in assay [10], 1.28; in assay [11], -0.569; in assay [13] it was 0.182; in assay [14], -0.809. Besides, the composite z-score in assay [15] is -1.32; in assay [16], -0.0758; in [17], -0.221; in [18] it was -0.0684; in [19] it was -0.485; in assay [20], 0.393. Besides, the z-score was -0.697 (inactive) in assay [4] and -0.175 in [12].

In the case of `O=C1O[C@H](c2ccccc2)[C@H](c2ccccc2)N2[C@H]1[C@@H](C(=O)Nc1nc3ccccc3s1)[C@]1(C(=O)Nc3ccc(C#CC4=CCCCC4)cc31)[C@H]2c1ccccc1OCCO`, the composite z-score in [1] is 1.51; in assay [2] it was -0.0804; in assay [3], -0.262; in [5], 1.14; in assay [6], 1.02; in assay [7], 0.516. The composite z-score in [8] stood at 1.27; in [9], 0.574; in [10], 0.345; in [11], 1.35; in [13] it was 0.59; in assay [14] it was 1.31. The composite z-score is 0.149 in [15]; -0.0714 in [16]; -0.263 in [17]; 0.184 in assay [18]; 0.715 in assay [19]; 1.04 in assay [20]. In addition, the figures for the z-score in assay [4] and in assay [12] were -1.69 (inactive) and -1.67, respectively.

In the case of `CO[C@H]1O[C@H](CO)[C@@H](OC(=O)Nc2ccc3c(c2)OCO3)[C@H](OC(=O)Nc2ccccc2)[C@@H]1OC(=O)Nc1ccccc1`, the composite z-score is 0.966 in [1]; 0.0085 in [2]; 0.0249 in [3]; 1.46 in assay [5]; 1.16 in assay [6]; -0.228 in assay [7]. The composite z-score in [8] is 0.479; in [9] it was -0.0463; in assay [10], -0.0204; in [11] it was 1.45; in assay [13], -0.0553; in assay [14] it was 1.01. Besides, the composite z-score in assay [15] is -0.677; in assay [16], 0.129; in assay [17], 0.0796; in assay [18], 0.953; in assay [19], 0.949; in assay [20], 0.902. The z-score in assay [4] is -0.788 (inactive); in assay [12], -1.69.
